# From PubChem BioAssay (EPA / NIEHS)
# Inconclusive results are not listed. Calls of active or inactive are those of the source. How the source made its calls, unless noted: active means hit-call score of the fitted dose curve at least 0.9, where 1 is the maximum; inconclusive means response in the unintended direction; inactive means score below 0.9.
# Tests used:
# [1] = target: Nucleoli Translocation, AR (gene 367) (UniProt P10275); experiment: UPITT_HCI_U2OS_AR_TIF2_Nucleoli_Antagonist: University of Pittsburgh U2OS Androgen Receptor-Transcriptional Intermediary Factor 2 (AR-TIF2) Antagonism High Content Imaging Assay for Nucleoli Translocation (AID 2283997)
# Sequence of Nucleoli Translocation, AR (gene 367) (P10275 whole entry, looked up): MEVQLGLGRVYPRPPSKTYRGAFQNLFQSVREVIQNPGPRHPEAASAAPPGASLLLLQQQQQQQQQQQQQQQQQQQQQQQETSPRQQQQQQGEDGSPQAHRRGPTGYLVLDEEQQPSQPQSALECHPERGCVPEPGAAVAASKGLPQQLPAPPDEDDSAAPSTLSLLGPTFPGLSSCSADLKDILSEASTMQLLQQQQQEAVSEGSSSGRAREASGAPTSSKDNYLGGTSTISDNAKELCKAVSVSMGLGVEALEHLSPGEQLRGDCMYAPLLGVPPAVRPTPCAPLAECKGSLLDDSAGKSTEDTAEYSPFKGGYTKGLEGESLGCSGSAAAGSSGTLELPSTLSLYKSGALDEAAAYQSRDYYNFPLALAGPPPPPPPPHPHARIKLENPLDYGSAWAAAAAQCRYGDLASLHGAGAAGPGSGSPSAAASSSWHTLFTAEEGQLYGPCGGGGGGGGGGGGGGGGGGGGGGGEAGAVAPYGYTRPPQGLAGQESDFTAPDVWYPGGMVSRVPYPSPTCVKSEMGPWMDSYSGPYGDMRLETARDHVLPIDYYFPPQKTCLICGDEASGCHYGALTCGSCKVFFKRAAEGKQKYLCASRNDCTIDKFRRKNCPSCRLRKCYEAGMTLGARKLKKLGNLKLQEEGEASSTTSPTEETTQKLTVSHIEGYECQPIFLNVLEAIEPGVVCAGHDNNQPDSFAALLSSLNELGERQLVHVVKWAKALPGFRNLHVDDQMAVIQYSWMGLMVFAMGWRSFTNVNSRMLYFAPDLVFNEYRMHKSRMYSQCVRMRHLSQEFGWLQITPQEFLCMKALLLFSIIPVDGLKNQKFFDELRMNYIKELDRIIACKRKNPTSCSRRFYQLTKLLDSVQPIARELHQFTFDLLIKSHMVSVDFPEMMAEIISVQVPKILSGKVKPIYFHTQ
# In short: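 U2OS cells co-expressing red-fluorescent-tagged human AR and green-fluorescent-tagged TIF2, imaged by high-content microscopy for nucleolar red fluorescence. Antagonist mode against DHT; primary screen at 20 uM final (0.2% DMSO).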
# [2] = target: Nucleoli Translocation, AR (gene 367) (UniProt P10275); experiment: UPITT_HCI_U2OS_AR_TIF2_Nucleoli_Agonist: University of Pittsburgh U2OS Androgen Receptor-Transcriptional Intermediary Factor 2 (AR-TIF2) Agonism High Content Imaging Assay for Nucleoli Translocation (AID 2283998)
# In short: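 Readout is red (AR-RFP) fluorescence localized to nucleoli, measured by high-content imaging and analysed for increase relative to DMSO. Compound series spanned 0.195 to 50 uM final in 0.5% DMSO.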
# [3] = target: Ratio of Nucleoli Translocation and Cytoplasm, AR (gene 367) (UniProt P10275); experiment: UPITT_HCI_U2OS_AR_TIF2_Nucleoli_Cytoplasm_Ratio_Agonist: University of Pittsburgh U2OS Androgen Receptor-Transcriptional Intermediary Factor 2 (AR-TIF2) Agonism High Content Imaging Assay for Ratio of Nucleoli Translocation and Cytoplasm (AID 2284000);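 further: hits raise the red nucleolar to cytoplasm ratio above vehicle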
# Sequence of Ratio of Nucleoli Translocation and Cytoplasm, AR (gene 367) (P10275 whole entry, looked up): as above
# In short: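 U2OS cells expressing RFP-tagged human AR and GFP-tagged TIF2; high-content imaging ratio of nucleolar to cytoplasmic red fluorescence, fitted as gain of signal vs DMSO. Single point at 20 uM final (0.2% DMSO); concentration-response 0.195-50 uM final (0.5% DMSO).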
# [4] = CCTE_Harrill_HTTr_Viability_MCF7: CCTE's 6-hour Cell Viability Assessment for the High-Throughput Transcriptomics (HTTr) Platform, in MCF-7 cells cultured in DMEM + 10% fetal bovine serum, Harrill Lab (AID 2284010; active means hit-call score of the fitted dose curve at least 0.9, where 1 is the maximum; inactive means score below 0.9)
# In short: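 Viability measured through PI dye exclusion by high-content imaging at 6 h post-dosing.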
# [5] = CCTE_Harrill_HTTr_Apoptosis_MCF7: CCTE's 6-hour Apoptosis Assessment for the High-Throughput Transcriptomics (HTTr) Platform, in MCF-7 cells cultured in DMEM + 10% fetal bovine serum, Harrill Lab (AID 2284011; active means hit-call score of the fitted dose curve at least 0.9, where 1 is the maximum; inactive means score below 0.9)
# In short: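 MCF-7 (DMEM + 10% FBS), 384-well; 8-pt dilution series, 6 h chemical exposure; caspase-3/7 activation via CellEvent Caspase 3/7 Green, HCI; bidirectional fit vs DMSO.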
# PGR (gene 5241) = PGR (gene 5241) (UniProt P06401); experiment: TOX21_PR_BLA_Followup_Antagonist_ratio: Tox21 HEK293 Progesterone Receptor (PR) Antagonism Beta-lactamase Follow-Up Assay, Ratio (AID 2283934);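 further: PR-UAS-bla HEK293T cells stimulated with 1 nM R5020 agonist for 16 hr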
# Sequence of PGR (gene 5241) (P06401 whole entry, looked up): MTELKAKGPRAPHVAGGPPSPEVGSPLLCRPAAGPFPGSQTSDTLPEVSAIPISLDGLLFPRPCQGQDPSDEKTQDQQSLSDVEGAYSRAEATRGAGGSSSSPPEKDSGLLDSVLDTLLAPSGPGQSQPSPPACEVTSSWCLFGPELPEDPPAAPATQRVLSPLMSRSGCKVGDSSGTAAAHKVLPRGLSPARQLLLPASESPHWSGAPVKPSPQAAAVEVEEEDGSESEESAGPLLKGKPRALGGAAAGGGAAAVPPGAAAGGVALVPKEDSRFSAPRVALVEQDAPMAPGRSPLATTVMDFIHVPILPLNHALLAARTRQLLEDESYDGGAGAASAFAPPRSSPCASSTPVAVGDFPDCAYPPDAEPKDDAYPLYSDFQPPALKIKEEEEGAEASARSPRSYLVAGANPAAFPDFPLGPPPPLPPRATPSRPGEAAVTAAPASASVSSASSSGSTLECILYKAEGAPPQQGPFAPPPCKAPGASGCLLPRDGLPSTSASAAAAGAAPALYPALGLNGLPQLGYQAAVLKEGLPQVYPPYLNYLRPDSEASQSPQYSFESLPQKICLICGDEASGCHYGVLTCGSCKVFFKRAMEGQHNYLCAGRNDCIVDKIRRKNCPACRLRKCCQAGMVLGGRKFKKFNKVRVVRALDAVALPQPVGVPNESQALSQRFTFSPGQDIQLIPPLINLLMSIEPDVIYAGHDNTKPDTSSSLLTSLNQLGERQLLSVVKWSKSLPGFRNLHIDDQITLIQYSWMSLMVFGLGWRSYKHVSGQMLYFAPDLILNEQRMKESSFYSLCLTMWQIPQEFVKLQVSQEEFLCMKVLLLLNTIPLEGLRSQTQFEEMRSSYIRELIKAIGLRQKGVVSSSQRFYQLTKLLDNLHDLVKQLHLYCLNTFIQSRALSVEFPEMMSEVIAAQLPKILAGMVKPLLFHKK
# In short: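 Antagonist mode used 1 nM R5020 (final) as agonist on a beta-lactamase reporter line in HEK293T cells. Activity was taken from the substrate cleavage ratio after 16 hr exposure.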
# [6] = TOX21_PR_BLA_Followup_Agonist_viability: Viability Assessment in the Tox21 HEK293 Progesterone Receptor (PR) Agonism Beta-lactamase Follow-Up Assay (AID 2283935);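 further: signal loss means lower viability so actives are cytotoxic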
# In short: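 Multiplexed viability counter-screen: ATP-coupled luciferase signal measured after 30 min at room temperature, following 16 hr compound treatment of PR-UAS-bla HEK293T cells grown in charcoal-stripped serum.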
# [7] = TOX21_PR_BLA_Followup_Antagonist_viability: Viability Assessment in the Tox21 HEK293 Progesterone Receptor (PR) Antagonism Beta-lactamase Follow-Up Assay (AID 2283936);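 further: hits lower the luminescence signal meaning cytotoxicity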
# In short: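 PR-UAS-bla HEK293T cells (3,000/well, 2% charcoal-stripped FBS) given compound plus R5020 agonist, 16 h at 37C. CellTiter-Glo added after bla read, 30 min at room temperature; luminescence loss indicates cytotoxicity.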
# [8] = TOX21_PR_LUC_Followup_Antagonist_viability: Viability Assessment in the Tox21 HEK293 Progesterone Receptor (PR) Antagonism Luciferase Follow-Up Assay (AID 2283940)
# In short: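 Cellular ATP, measured with luciferase-coupled CellTiter-Glo, served as the viability endpoint after HEK293-PR-A-luc cells were exposed to test compounds for 16 h at 37C.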
# [9] = TOX21_PR_LUC_Followup_Agonist_viability: Viability Assessment in the Tox21 HEK293 Progesterone Receptor (PR) Agonism Luciferase Follow-Up Assay (AID 2283941);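 further: loss of signal means cytotoxicity so actives lower viability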
# In short: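 Luminescent ATP quantitation (CellTiter-Glo) serves as the read-out; a drop flags cytotoxic compounds. Cells are HEK293-PR-A-luc grown in 10% charcoal-stripped FBS, plated 3,000/well, and exposed to compound for 16 h.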
# [10] = target: T1, Thyroid hormone receptor alpha (Rattus norvegicus) + Thyroid hormone receptor beta (Rattus norvegicus) (UniProt P18113+P63059); experiment: TOX21_TR_LUC_GH3_Antagonist_Followup: Tox21 GH3 Thyroid Hormone Receptor Antagonism Luciferase Follow-Up Assay (AID 2283942)
# T1 sequence (P63059 whole entry, looked up): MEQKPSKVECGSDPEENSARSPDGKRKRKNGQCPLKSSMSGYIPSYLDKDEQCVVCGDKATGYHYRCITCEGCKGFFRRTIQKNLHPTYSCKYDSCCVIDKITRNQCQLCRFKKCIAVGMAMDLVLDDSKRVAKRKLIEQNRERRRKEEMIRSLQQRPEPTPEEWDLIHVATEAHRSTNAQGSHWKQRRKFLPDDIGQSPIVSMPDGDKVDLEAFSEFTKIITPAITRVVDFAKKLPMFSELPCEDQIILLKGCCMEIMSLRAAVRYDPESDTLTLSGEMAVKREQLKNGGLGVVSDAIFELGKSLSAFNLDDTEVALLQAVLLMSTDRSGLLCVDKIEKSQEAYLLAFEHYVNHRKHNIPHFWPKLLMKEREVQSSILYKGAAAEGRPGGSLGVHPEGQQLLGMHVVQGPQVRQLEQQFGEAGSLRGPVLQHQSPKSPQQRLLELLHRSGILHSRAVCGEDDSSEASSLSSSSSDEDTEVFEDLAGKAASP
# T1 sequence (P18113 whole entry, looked up): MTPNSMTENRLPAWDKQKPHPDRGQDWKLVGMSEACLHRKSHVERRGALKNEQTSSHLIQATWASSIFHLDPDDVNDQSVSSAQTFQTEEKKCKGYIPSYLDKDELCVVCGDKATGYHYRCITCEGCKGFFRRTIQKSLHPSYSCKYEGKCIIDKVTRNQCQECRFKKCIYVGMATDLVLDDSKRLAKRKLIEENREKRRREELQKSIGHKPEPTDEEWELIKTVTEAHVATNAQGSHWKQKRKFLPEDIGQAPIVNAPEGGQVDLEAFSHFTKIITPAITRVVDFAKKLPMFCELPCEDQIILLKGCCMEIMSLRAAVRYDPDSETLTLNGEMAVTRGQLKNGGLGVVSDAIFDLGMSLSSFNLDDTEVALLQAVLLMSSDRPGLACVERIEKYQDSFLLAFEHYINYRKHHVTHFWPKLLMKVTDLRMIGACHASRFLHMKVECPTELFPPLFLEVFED
# In short: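 Antagonist mode: GH3 cells seeded 1,500/well, compounds at 15 concentrations (92 uM to 5nM final) plus T3 at 1.0 nM final, 24 h at 37C. Luciferase read with ONE-Glo after 30 min at room temperature.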
# [11] = TOX21_TRB_BLA_Antagonist_Followup_viability: Viability Assessment in the Tox21 Thyroid Hormone Receptor beta Antagonism Beta-lactamase (BLA) Follow-Up Assay (AID 2283961)
# In short: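 TRβ-bla HEK293T (human TRβ LBD fused to GAL4 DBD), 3,000 cells/well, 2% charcoal-stripped FBS, phenol red-free medium; 18 h compound exposure, 37C; CellTiter-Glo 30 min RT; luminescence, loss-of-signal readout.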
# [12] = TOX21_TR_RXR_BLA_Antagonist_Followup_viability: Viability Assessment in the Tox21 Thyroid Hormone Receptor beta Retinoid X Receptor alpha (RXRa) Antagonism Beta-lactamase (BLA) Follow-Up Assay (AID 2283979)
# In short: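 RXRa-bla HEK293T cells (2,500/well, phenol red-free DMEM, 2% charcoal-stripped FBS) were attached 5 h, then exposed to compounds at 11 concentrations in triplicate for 16 h at 37C. Viability measured by CellTiter-Glo ATP luminescence, bidirectional fitting versus DMSO.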
# THRA (gene 7067) [13] = target: THRA (gene 7067) (UniProt P10827); experiment: TOX21_TRA_COA_Antagonist_Followup_ratio: Tox21 Thyroid Hormone Receptor alpha Antagonism through Coactivator Recruitment Follow-Up Assay, Ratio (AID 2283953)
# Sequence of THRA (gene 7067) (P10827 whole entry, looked up, the tested form may be a part): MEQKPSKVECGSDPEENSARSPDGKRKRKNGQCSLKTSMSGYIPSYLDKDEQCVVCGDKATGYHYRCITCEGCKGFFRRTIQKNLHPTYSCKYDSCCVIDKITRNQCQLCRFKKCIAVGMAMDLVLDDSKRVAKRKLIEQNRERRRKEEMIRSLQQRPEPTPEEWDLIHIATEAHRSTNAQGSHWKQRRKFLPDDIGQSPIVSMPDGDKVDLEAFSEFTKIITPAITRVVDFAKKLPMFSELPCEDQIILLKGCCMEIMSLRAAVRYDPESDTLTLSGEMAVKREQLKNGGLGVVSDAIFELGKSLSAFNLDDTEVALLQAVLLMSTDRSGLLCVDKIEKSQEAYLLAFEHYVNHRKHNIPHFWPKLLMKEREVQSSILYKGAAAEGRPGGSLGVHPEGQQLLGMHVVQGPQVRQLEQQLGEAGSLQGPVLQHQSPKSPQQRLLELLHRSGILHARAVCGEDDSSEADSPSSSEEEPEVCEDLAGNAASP
# In short: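 This follow-up to the GH3 luciferase screen checks specificity in a cell-free format. It measures SRC-2 coactivator peptide binding to TRα LBD by TR-FRET and scores loss of ratio signal relative to DMSO.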
# THRB (gene 7068) [14] = target: THRB (gene 7068) (UniProt P10828); experiment: TOX21_TRB_COA_Antagonist_Followup_ratio: Tox21 Thyroid Hormone Receptor beta Antagonism through Coactivator Recruitment Follow-Up Assay, Ratio (AID 2283967)
# Sequence of THRB (gene 7068) (P10828 whole entry, looked up, the tested form may be a part): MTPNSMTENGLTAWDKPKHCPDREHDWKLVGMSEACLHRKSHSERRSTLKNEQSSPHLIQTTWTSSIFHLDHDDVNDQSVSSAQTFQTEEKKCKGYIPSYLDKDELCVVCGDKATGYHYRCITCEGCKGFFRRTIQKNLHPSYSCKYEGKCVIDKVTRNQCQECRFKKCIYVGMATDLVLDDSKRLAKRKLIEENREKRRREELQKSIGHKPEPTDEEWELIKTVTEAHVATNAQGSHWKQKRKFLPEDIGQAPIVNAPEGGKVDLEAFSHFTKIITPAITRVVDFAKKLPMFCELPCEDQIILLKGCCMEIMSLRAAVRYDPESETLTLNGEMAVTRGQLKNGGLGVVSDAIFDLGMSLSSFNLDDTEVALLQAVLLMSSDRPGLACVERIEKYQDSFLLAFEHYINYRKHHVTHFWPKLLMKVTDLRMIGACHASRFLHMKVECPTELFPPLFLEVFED
# In short: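 Cell-free TR-FRET: GST-TRb LBD (5.0 nM) with fluorescein-SRC-2 peptide (200 nM) and Tb anti-GST antibody (2 nM), 0.10% BSA. 520:495 nm emission ratio normalized to DMSO (0%) and T3 (100%).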
# [15] = target: T1, Thyroid hormone receptor alpha (Rattus norvegicus) + Thyroid hormone receptor beta (Rattus norvegicus); experiment: TOX21_TR_LUC_GH3_Agonist_Followup: Tox21 GH3 Thyroid Hormone Receptor Agonism Luciferase Follow-Up Assay (AID 2283939)
# In short: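 Rat GH3 cells (1,500/well) in serum-free assay medium, treated with 15-point series, 92 uM to 5 nM final, for 24 h at 37C. Luciferase via ONE-Glo luminescence; gain of signal fitted against DMSO, T3 positive control.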
# THRA (gene 7067) [16] = target: THRA (gene 7067) (UniProt P10827); experiment: TOX21_TRA_COA_Agonist_Followup_ratio: Tox21 Thyroid Hormone Receptor alpha Agonism through Coactivator Recruitment Follow-Up Assay, Ratio (AID 2283948; active means hit-call score of the fitted dose curve at least 0.9, where 1 is the maximum; inactive means score below 0.9)
# In short: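 Follow-up specificity assay in which TRα ligand-binding domain, expressed as a GST fusion, recruits a fluorescein-labelled SRC-2 peptide. Energy transfer from a terbium anti-GST antibody gives the acceptor/donor ratio, fitted upward relative to DMSO.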
# THRB (gene 7068) [17] = target: THRB (gene 7068) (UniProt P10828); experiment: TOX21_TRB_BLA_Agonist_Followup_ratio: Tox21 Thyroid Hormone Receptor beta Agonism Beta-lactamase (BLA) Follow-Up Assay, Ratio (AID 2283954)
# In short: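 Human TRβ LBD–GAL4 DBD fusion in GeneBLAzer UAS-bla HEK293T cells; 11 concentrations in triplicate, 18 h at 37°C/5% CO2, T3 as agonist control. CCF4-AM substrate 2 h at room temperature; 460:530 nm ratio fitted for gain of signal versus DMSO.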
# THRB (gene 7068) [18] = target: THRB (gene 7068) (UniProt P10828); experiment: TOX21_TRB_COA_Agonist_Followup_ratio: Tox21 Thyroid Hormone Receptor beta Agonism through Coactivator Recruitment Follow-Up Assay, Ratio (AID 2283963; active means hit-call score of the fitted dose curve at least 0.9, where 1 is the maximum; inactive means score below 0.9)
# In short: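 Agonism is measured as coactivator recruitment in a purified-protein TR-FRET format, using GST-TRβ LBD at 5.0 nM, fluorescein-SRC-2 peptide at 200 nM and Tb-labeled anti-GST antibody at 2 nM. Values are 520:495 nm ratios relative to DMSO (0%) and T3 (100%).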
# [19] = target: Retinoic acid receptor RXR-alpha (Homo sapiens) (UniProt P19793); experiment: TOX21_TR_RXR_BLA_Agonist_Followup_ratio: Tox21 Thyroid Hormone Receptor beta Retinoid X Receptor alpha (RXRa) Agonism Beta-lactamase (BLA) Follow-Up Assay, Ratio (AID 2283968)
# Sequence of Retinoic acid receptor RXR-alpha (Homo sapiens) (P19793 whole entry, looked up, the tested form may be a part): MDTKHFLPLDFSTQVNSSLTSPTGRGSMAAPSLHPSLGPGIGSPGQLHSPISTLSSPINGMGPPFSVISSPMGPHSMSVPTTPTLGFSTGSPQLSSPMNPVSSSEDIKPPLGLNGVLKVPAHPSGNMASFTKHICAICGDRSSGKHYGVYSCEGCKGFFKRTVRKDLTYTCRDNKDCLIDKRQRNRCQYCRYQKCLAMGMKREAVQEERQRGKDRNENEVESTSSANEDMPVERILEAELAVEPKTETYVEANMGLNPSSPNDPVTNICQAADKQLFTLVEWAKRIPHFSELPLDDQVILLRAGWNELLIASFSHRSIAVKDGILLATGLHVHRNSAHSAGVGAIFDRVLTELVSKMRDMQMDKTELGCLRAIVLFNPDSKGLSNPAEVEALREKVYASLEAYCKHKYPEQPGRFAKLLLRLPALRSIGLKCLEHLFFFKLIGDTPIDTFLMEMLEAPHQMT
# In short: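 This follow-up tests whether responses seen in the TR GH3 luciferase agonist screen are specific, using a GAL4-driven beta-lactamase reporter for RXRa in HEK293T cells. Compound exposure lasts 16 h; signal is the cleaved/uncleaved substrate ratio.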
# [20] = TOX21_TR_RXR_BLA_Agonist_Followup_viability: Viability Assessment in the Tox21 Thyroid Hormone Receptor beta Retinoid X Receptor alpha (RXRa) Agonism Beta-lactamase (BLA) Follow-Up Assay (AID 2283970)
# In short: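 In qHTS format, RXRa-bla HEK293T cells (2,500/well) received compound for 16h. ATP content was then measured with CellTiter-Glo, and responses were fitted bidirectionally relative to DMSO controls.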
# [21] = target: Retinoic acid receptor RXR-alpha (Homo sapiens) (UniProt P19793); experiment: TOX21_TR_RXR_BLA_Antagonist_Followup_ratio: Tox21 Thyroid Hormone Receptor beta Retinoid X Receptor alpha (RXRa) Antagonism Beta-lactamase (BLA) Follow-Up Assay, Ratio (AID 2283972)
# In short: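 HEK293T RXRa-bla, 2% charcoal-stripped FBS medium, 16 h compound exposure at 37C, qHTS 11 conc x3. CCF4 FRET ratio ch2/ch1 (460:530), DMSO = baseline, loss-of-signal fit.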
smiles,measurement,setting,value
CCCCC(C)=O,outcome,[1],inactive
same,outcome,[2],inactive
same,outcome,[3],inactive
same,outcome,[4],inactive
same,outcome,[5],inactive
CC(=O)O[C@@H]1CC2C3CCc4cc(OC(=O)c5ccccc5)ccc4C3CCC2(C)[C@H]1OC(C)=O (stereo partly specified),AC50,PGR (gene 5241),5.65 µM (active)
same,outcome,[6],inactive
same,outcome,[7],inactive
same,outcome,[8],inactive
same,outcome,[9],inactive
O=c1[nH]c(=O)n([C@H]2C[C@H](O)[C@@H](CO)O2)cc1C(F)(F)F,outcome,[10],inactive
same,outcome,[11],inactive
same,outcome,[12],inactive
CCC(=O)Oc1ccc2c(c1)CC[C@@H]1[C@@H]2CC[C@@]2(C)[C@H]1C[C@@H](OC(=O)CC)[C@@H]2OC(=O)CC,AC50,PGR (gene 5241),2.81 µM (active)
same,outcome,[6],inactive
same,outcome,[7],inactive
same,outcome,[8],inactive
same,outcome,[9],inactive
Cc1ccc(Nc2nccc(N(C)c3ccc4c(C)n(C)nc4c3)n2)cc1S(N)(=O)=O,AC50,[10],31.3 µM (active)
same,outcome,THRA (gene 7067) [13],inactive
same,AC50,[11],19.2 µM (active)
same,AC50,THRB (gene 7068) [14],19.2 µM (active)
same,outcome,[12],inactive
Nc1ncn([C@H]2C[C@H](O)[C@@H](CO)O2)c(=O)n1,outcome,[15],inactive
same,outcome,THRA (gene 7067) [16],inactive
same,outcome,THRB (gene 7068) [17],inactive
same,outcome,THRB (gene 7068) [18],inactive
same,outcome,[19],inactive
same,outcome,[20],inactive
OCCC1CCCCN1 (stereo unspecified),outcome,[4],inactive
same,outcome,[5],inactive
C=C(NC(=O)C(=C)NC(=O)c1csc(C2=NC3c4csc(n4)C4NC(=O)c5csc(n5)C(C(C)(O)C(C)O)NC(=O)C5CSC(=N5)/C(=C/C)NC(=O)C(C(C)O)NC(=O)c5csc(n5)C3(CC2)NC(=O)C(C)NC(=O)C(=C)NC(=O)C(C)NC(=O)C(C(C)CC)NC2C=Cc3c(C(C)O)cc(nc3C2O)C(=O)OC4C)n1)C(N)=O (stereo unspecified),AC50,[15],2.47 µM (active)
same,outcome,THRA (gene 7067) [16],inactive
same,outcome,THRB (gene 7068) [18],inactive
same,outcome,[19],inactive
same,outcome,[20],inactive
CC(=O)O[C@@]12CO[C@@H]1C[C@H](O)[C@@]1(C)C(=O)[C@H](O)C3=C(C)[C@@H](OC(=O)[C@H](O)[C@@H](NC(=O)OC(C)(C)C)c4ccccc4)C[C@@](O)([C@@H](OC(=O)c4ccccc4)[C@H]21)C3(C)C,outcome,[10],inactive
same,outcome,THRA (gene 7067) [13],inactive
same,outcome,THRB (gene 7068) [14],inactive
same,outcome,[21],inactive
same,outcome,[12],inactive
C[C@@H]1C[C@H]2[C@@H]3C[C@H](F)C4=CC(=O)C=C[C@]4(C)[C@@]3(F)[C@@H](O)C[C@]2(C)[C@@]1(O)C(=O)CO,outcome,PGR (gene 5241),inactive
same,outcome,[6],inactive
same,outcome,[7],inactive
same,outcome,[8],inactive
same,outcome,[9],inactive
